Data as given in PubChem BioAssay.
A number with no mark means an inactive call. Entries that show only a call come without a potency. For some assays here: Potency and affinity values are given separately. Activity calls are given as the source filed them. Unless noted, the rule behind the calls is not given here.

How the values were obtained:
[1] = antimalarial activity against Dd2 strain (AID 2302;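 active = growth inhibition above 50% at the single 2 µM test dose, taken to imply half-maximal potency below 2 µM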); settings: P. falciparum Dd2 in RBCs, LDH growth readout, 72 h; at 2 µM; hits give high values
[2] = human hepatoma cell viability loss – ATP luminescence, cytotoxicity control for P. falciparum antimalarial project, primary screen (AID 2303;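 active = inhibition above 50%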); settings: HepG2 viability, 24-48 h, at 10 µM, hits give high values
[3] = target: L-lactate dehydrogenase (Plasmodium falciparum (isolate CDC / Honduras)) (UniProt Q27743); assay: PfLDH activity inhibition – cell lysate, 3D7 strain, counter-screen for P. falciparum growth inhibition project (AID 2304); settings: P. falciparum 3D7 crude extract, LDH APAD/NBT absorbance; at 2 µM; hits give high values
Chain of L-lactate dehydrogenase (Plasmodium falciparum (isolate CDC / Honduras)) (Q27743 whole entry, looked up): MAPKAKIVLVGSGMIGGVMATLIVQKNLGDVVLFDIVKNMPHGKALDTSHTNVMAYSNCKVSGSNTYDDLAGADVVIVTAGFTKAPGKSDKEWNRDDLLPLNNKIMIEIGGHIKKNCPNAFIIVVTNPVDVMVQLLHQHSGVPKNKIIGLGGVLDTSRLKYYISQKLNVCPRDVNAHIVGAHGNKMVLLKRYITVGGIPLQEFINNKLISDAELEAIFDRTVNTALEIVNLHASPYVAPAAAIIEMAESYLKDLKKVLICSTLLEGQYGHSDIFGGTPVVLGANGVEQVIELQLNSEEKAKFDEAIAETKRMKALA

[4] = inhibition of 3D7 malaria parasite growth – strain 3D7 (AID 2306); settings: P. falciparum 3D7 erythrocytic growth, LDH absorbance, 72 h; at 2 µM; hits give high values
[5] = target: Calcium-dependent protein kinase 1 (Plasmodium falciparum (isolate 3D7)) (UniProt P62344); assay: PfCDPK1 kinase inhibitors, biochemical, TCAMS library (AID 1159585; cut-off not given, nearly all actives have IC50 up to about 0.98 µM;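 note: inhibitors leave more ATP so luminescence rises with inhibition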); settings: recombinant PfCDPK1, Kinase-Glo ATP depletion luminescence
Chain of Calcium-dependent protein kinase 1 (Plasmodium falciparum (isolate 3D7)) (P62344 whole entry, looked up): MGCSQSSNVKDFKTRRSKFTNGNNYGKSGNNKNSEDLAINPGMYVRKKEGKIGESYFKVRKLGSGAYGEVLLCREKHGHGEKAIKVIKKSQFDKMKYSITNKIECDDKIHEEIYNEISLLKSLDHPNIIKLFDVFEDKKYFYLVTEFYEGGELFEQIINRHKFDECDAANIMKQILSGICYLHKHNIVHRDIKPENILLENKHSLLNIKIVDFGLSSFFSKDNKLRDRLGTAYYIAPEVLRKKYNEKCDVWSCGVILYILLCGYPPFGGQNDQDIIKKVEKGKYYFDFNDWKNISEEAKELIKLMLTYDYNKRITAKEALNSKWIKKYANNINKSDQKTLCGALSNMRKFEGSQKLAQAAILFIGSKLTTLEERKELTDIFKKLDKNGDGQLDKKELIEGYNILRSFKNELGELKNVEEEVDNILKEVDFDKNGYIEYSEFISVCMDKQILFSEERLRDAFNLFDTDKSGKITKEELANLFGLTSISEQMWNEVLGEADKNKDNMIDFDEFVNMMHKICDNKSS

[6] = target: Plasmodium falciparum protein kinase 6 (PK6, PF3D7_1337100) (UniProt Q8IDW1); assay: PfPK6 kinase inhibitors, biochemical, TCAMS library (AID 1159586); settings: recombinant PfPK6, Kinase-Glo ATP depletion luminescence
Chain of Plasmodium falciparum protein kinase 6 (PK6, PF3D7_1337100) (Q8IDW1 1-305): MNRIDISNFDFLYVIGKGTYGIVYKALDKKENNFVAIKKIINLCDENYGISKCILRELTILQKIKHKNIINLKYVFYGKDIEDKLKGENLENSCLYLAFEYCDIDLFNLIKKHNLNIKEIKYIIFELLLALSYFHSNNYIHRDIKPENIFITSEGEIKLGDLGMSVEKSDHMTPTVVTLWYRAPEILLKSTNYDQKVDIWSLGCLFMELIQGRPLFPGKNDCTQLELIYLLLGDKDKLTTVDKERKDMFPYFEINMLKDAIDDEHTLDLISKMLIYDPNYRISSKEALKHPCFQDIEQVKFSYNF

[7] = target: Protein kinase 7 (PK7), Plasmodium falciparum 3D7 (PF3D7_0213400) (UniProt Q7YTF7); assay: inhibition of Plasmodium PK7 catalytic activity – biochemical, TCAMS antimalarial set, Kinase-Glo luminescence (AID 1159587); settings: recombinant PfPK7, Kinase-Glo ATP depletion luminescence
Chain of Protein kinase 7 (PK7), Plasmodium falciparum 3D7 (PF3D7_0213400) (Q7YTF7 1-343): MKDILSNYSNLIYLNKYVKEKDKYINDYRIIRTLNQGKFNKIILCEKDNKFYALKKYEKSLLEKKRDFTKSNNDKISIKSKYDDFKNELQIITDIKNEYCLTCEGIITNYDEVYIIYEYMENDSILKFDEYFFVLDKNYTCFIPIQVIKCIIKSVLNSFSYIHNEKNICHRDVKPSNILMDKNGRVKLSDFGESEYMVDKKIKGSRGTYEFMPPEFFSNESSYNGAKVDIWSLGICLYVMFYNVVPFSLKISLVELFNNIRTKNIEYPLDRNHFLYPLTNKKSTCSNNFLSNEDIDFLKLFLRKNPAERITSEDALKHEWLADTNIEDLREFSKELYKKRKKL

[8] = target: Calcium-dependent protein kinase 4 (Plasmodium falciparum (isolate 3D7)) (UniProt Q8IBS5); assay: PfCDPK4 kinase inhibitors, biochemical, TCAMS library (AID 1159588; cut-off not given, nearly all actives have IC50 up to about 0.91 µM); settings: recombinant PfCDPK4, Kinase-Glo ATP depletion luminescence
Chain of Calcium-dependent protein kinase 4 (Plasmodium falciparum (isolate 3D7)) (Q8IBS5 whole entry, looked up): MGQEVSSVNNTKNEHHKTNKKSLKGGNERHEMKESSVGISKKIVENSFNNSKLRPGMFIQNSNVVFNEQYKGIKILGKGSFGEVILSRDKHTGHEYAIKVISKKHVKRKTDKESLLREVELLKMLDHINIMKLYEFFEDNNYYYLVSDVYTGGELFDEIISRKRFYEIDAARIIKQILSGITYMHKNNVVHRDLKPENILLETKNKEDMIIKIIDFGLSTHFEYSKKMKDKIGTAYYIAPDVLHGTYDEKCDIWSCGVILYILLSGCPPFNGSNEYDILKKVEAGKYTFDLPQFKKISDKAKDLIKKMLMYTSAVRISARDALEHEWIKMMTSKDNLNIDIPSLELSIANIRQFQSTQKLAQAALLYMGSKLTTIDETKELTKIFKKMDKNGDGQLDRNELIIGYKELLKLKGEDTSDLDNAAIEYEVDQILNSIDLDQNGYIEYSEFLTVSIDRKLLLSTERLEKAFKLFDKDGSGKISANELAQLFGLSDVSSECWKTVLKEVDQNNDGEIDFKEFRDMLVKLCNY

| SMILES | growth inhibition [1] | inhibition [2] | inhibition [3] [%] | growth inhibition [4] | outcome [5] | outcome [6] | outcome [7] | outcome [8] |
| --- | --- | --- | --- | --- | --- | --- | --- | --- |
| CCOc1ccc2nc3cc(NC(=O)c4ccco4)ccc3c(N)c2c1 | 56% (active) | 36% | -1 | 101% (active) | inactive | inactive | inactive | inactive |
| CO/C(=C\C=C\c1cc2cc(Cl)c(Cl)cc2[nH]1)C(=O)NCCCN1CCN(c2cccc(CCCO)c2)CC1 | 36% | 66% (active) | 3 | 90% (active) | inactive | inactive | inactive | inactive |
| CCCCc1ccc2[nH]cc(C(=O)OCC)c(=O)c2c1 | 96% (active) | 3% | 5 | 95% (active) | inactive | inactive | inactive | inactive |
| N#Cc1ccc(-c2ccc(C(=O)NCCCCN3CCC(c4ccc5c(c4OCC(N)=O)CCCC5)CC3)cc2)cc1 | 23% | 21% | -3 | 87% (active) | inactive | inactive | inactive | inactive |
| CC(=O)Nc1ccc(NC(=O)c2cc(-c3cc(Cl)ccc3O)n[nH]2)cc1 | 100% (active) | 1% | -2 | 100% (active) | inactive | inactive | inactive | inactive |
| COc1cc(CNC(=S)NN=C(C)c2ccccn2)cc(OC)c1OC | 92% (active) | 45% | -4 | 99% (active) | inactive | inactive | inactive | inactive |
| CCCc1cc(Cc2cnc(N)nc2N)cc(CCC)c1OCCCC(=O)OCC | -5% | -8% | -2 | 94% (active) | inactive | inactive | inactive | inactive |
| CCN(CC)CCCN1CCN(C(=O)c2cccc(-c3noc(C(F)(F)F)n3)c2)CC1 | 74% (active) | -10% | 7 | 91% (active) | inactive | inactive | inactive | inactive |
| CC1(C)N=C(N)N=C(N)C1c1ccc(Cl)cc1 (stereo not given) | -2% | 16% | 1 | 96% (active) | inactive | inactive | inactive | inactive |
| Nc1ccc(-c2nc3c(ccc4ccccc43)[nH]2)cc1 | 51% (active) | -21% | -1 | 84% (active) | inactive | inactive | inactive | inactive |
| COc1cc2c(C3CCN(CC4CCC(NC(=O)/C=C/c5ccc(Cl)c(Cl)c5)CC4)CC3)c[nH]c2cn1 (stereo not given) | 100% (active) | 44% | -5 | 101% (active) | inactive | inactive | inactive | inactive |
| CC(C)N1CCCN(C(=O)C2CCN(c3ccc(C(=O)N4CCCC4)cn3)CC2)CC1 | 12% | 41% | 1 | 86% (active) | inactive | inactive | inactive | inactive |
| Cc1ccc(-c2ccc(NC(=O)N3CCc4cc(Br)c(N5CCN(C)CC5)cc43)cc2)cn1 | 16% | 86% (active) | -3 | 80% (active) | inactive | inactive | inactive | inactive |
| N#Cc1cnc2cc(-c3cnc(CNCCN4CCOCC4)s3)ccc2c1Nc1ccc(Oc2ccccc2)cc1 | 83% (active) | 30% | 2 | 97% (active) | inactive | inactive | inactive | inactive |
| COc1cccc(NC(=O)Nc2ccc(Nc3nc(C)cc(N(C)C)n3)cc2)c1 | 100% (active) | 14% | 5 | 101% (active) | inactive | inactive | inactive | inactive |
| C[C@H](Cc1ccc(C(=O)OCCOC(=O)c2ccc(C[C@@H](C)NC[C@H](O)c3cccc(C(F)(F)F)c3)cc2)cc1)NC[C@H](O)c1cccc(C(F)(F)F)c1 | 86% (active) | 10% | -4 | 98% (active) | inactive | inactive | inactive | inactive |
| C=C[C@]1(C)C[C@@H](OC(=O)CS[C@H]2CN3CC[C@H]2C3)[C@@]2(C)C3C(=O)CC[C@@]3(CC[C@H]2C)[C@@H](C)[C@@H]1O (stereo not given in full) | 75% (active) | 18% | 4 | 91% (active) | inactive | inactive | inactive | inactive |
| COc1ccc2nccc([C@@H](O)CN3CCC(NC(=O)c4ccc(Cl)c([N+](=O)[O-])c4)CC3)c2c1 | 43% | 14% | -1 | 88% (active) | inactive | inactive | inactive | inactive |
| CCCCCCCC1=NN2C(=N)C(=Cc3cc(Br)c(OCc4ccc(F)cc4)c(OCC)c3)C(=O)N=C2S1 | -6% | 4% | 0 | 95% (active) | inactive | inactive | inactive | inactive |
| O=C(/C=C/c1ccccc1Cl)NC1CCC(CN2CCC(c3c[nH]c4ccncc34)CC2)CC1 (stereo not given) | 100% (active) | 19% | -2 | 100% (active) | inactive | inactive | inactive | inactive |

| SMILES | growth inhibition [1] | inhibition [2] | inhibition [3] [%] | growth inhibition [4] | outcome [5] | outcome [6] | outcome [7] | outcome [8] |
| --- | --- | --- | --- | --- | --- | --- | --- | --- |
| CN(C)Cc1ccc2cc(NC(=O)c3ccc(-c4ccc(Cl)cc4)cc3)ccc2n1 | 30% | 60% (active) | -1 | 86% (active) | inactive | inactive | inactive | inactive |
| CC1(C)CC(NC(=O)NC2CCN(Cc3ccccc3)CC2)CC(C)(CNC(=O)NC2CCN(Cc3ccccc3)CC2)C1 (stereo not given) | 2% | 10% | 5 | 93% (active) | inactive | inactive | inactive | inactive |
| CC(NC(C)c1cccc(Cl)c1)C(=O)Nc1cc(C(F)(F)F)ccc1N1CCOCC1 (stereo not given) | 33% | 30% | 1 | 89% (active) | inactive | inactive | inactive | inactive |
| O=C(NCCc1ccc(Cl)c(Cl)c1)C1CCCN(C(=O)c2ccc(O)c(-c3ccc(Cl)c(Cl)c3)c2)C1 (stereo not given) | 65% (active) | -9% | -3 | 96% (active) | inactive | inactive | inactive | inactive |
| O=C(NCC1CCC(CNCCCc2ccccc2)CC1)Nc1ccc(Cl)c(Cl)c1 (stereo not given) | 2% | 26% | -6 | 99% (active) | inactive | inactive | inactive | inactive |
| NC(=O)c1ccc(NC(=O)CN(Cc2ccc(Cl)cc2)S(=O)(=O)c2ccccc2)cc1 | 75% (active) | 2% | 6 | 90% (active) | inactive | inactive | inactive | inactive |
| COc1ccc(NC(=O)[C@H](Cc2ccccc2)Nc2cc(C)nc(NCc3ccccc3C)n2)cc1 | 71% (active) | 16% | 2 | 101% (active) | inactive | inactive | inactive | inactive |
| Cc1ccc(-c2nnc3c4ccccc4c(C)nn23)cc1S(=O)(=O)N1CCN(CCO)CC1 | 62% (active) | 16% | -4 | 85% (active) | inactive | inactive | inactive | inactive |
| CCc1sc(N2CCC(C)CC2)nc1C(=O)Nc1ccc(F)cc1C(F)(F)F | 65% (active) | 1% | 2 | 94% (active) | inactive | inactive | inactive | inactive |
| COCCN1CCC(C(=O)NCC(C)(C)c2nc(-c3ccc(Br)c(O)c3)c(-c3ccncc3)[nH]2)CC1 | 6% | -12% | 3 | 99% (active) | inactive | inactive | inactive | inactive |
| COC(=O)C(=C(C)C)N1C(=O)[C@@H](NC(=O)OCc2ccccc2)[C@H]1SS[C@@H]1[C@H](NC(=O)OCc2ccccc2)C(=O)N1C(C(=O)OC)=C(C)C | 96% (active) | 18% | -5 | 97% (active) | inactive | inactive | inactive | inactive |
| COc1cc2nccc(Nc3ccc(OCc4ccccc4)cc3)c2cc1OC | 99% (active) | 35% | 1 | 101% (active) | inactive | inactive | inactive | inactive |
| COc1ccc2ncc(C#N)c(CCN3CCC(NCc4ccc5c(c4)OCCO5)CC3)c2c1 | 31% | 12% | -4 | 96% (active) | inactive | inactive | inactive | inactive |
| c1ccc(C(c2ccccc2)N2CCN(C(c3cccnc3)c3nnnn3C3CCCC3)CC2)cc1 (stereo not given) | 59% (active) | 4% | 0 | 83% (active) | inactive | inactive | inactive | inactive |
| CC(C)c1ccc(CN2CCC(CNC(=O)c3cc(-c4ccc(N(C)C)cc4)cs3)C2)cc1 (stereo not given) | 32% | 36% | 5 | 83% (active) | inactive | inactive | inactive | inactive |
| CC(=O)N(C)C1CCN(Cc2ccc(-c3ccc(-c4nc5ccc(F)cc5[nH]4)s3)cc2)C1 (stereo not given) | 22% | 46% | 1 | 98% (active) | inactive | inactive | inactive | inactive |
| CC(C)CNCc1ccc(-c2ccc(CNC3CCN(Cc4ccccc4)CC3)cc2)cc1 | 96% (active) | 16% | 4 | 100% (active) | inactive | inactive | inactive | inactive |
| COc1cc(C(=O)Nc2nc3ccccc3[nH]2)ccc1OCC(=O)Nc1cccc(C(F)(F)F)c1 | 33% | 33% | -8 | 100% (active) | inactive | inactive | inactive | inactive |
| CN(Cc1cccc(C#N)c1)C1CCN(c2cc(NC(=O)c3cccc(F)c3)ccn2)CC1 | 15% | -1% | -3 | 98% (active) | inactive | inactive | inactive | inactive |
| COc1ccc(-c2nnc(Sc3ccc(C#N)c([N+](=O)[O-])c3)n2CC(C)C)cc1 | 78% (active) | 3% | 4 | 97% (active) | inactive | inactive | inactive | inactive |
